Data on eight molecules can be found in PubChem BioAssay (NCI).

SMILES strings stand for the structures. Values joined by “and” are separate entries in the source; they are usually repeats but may differ in a detail not shown here. Identical values can stand only once. The panel holds about 83,000 compounds, 20% with a hit somewhere; the sample as a whole holds those more often.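 The endpoint reported here, percent growth, reads 100 for growth as untreated, 0 for no net growth and -100 for all cells dead.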 Active and inactive are the calls of the source. Rule for the calls: active = growth percent below 10; inactive = the rest.

Test in all cases: NCI-60 one-dose screen, 48 h (100 = growth as untreated, 0 = no growth, -100 = all killed)
Experiment [1] deals with SR leukemia.
In experiment [2] the test system is RPMI-8226 leukemia. Conditions: 10 µM unless noted.
In experiment [3] the test system is OVCAR-8 ovarian.
Experiment [4] has as its system OVCAR-5 ovarian.
Experiment [5] concerns OVCAR-4 ovarian.
Experiment [6] concerns SK-OV-3 ovarian. Conditions: 10 µM unless noted.
Experiment [7] concerns IGROV1 ovarian.
Experiment [8] deals with OVCAR-3 ovarian.
The subject of experiment [9] is HS 578T breast.
For experiment [10], the system named is NCI/ADR-RES ovarian.

As for `O=C(O)CSCc1nc2ccccc2[nH]1`, the growth in [1] (10 µM unless noted) is 96.5% (inactive); in [2] it was 94% (inactive); in experiment [3] (10 µM unless noted) it was 113% (inactive); in experiment [4] (10 µM unless noted), 110% (inactive); in experiment [5] (10 µM unless noted), 107% (inactive); in [6] it was 113% (inactive). Besides, the growth in experiment [7] (10 µM unless noted) was 109% (inactive); in experiment [8] (10 µM unless noted), 106% (inactive); in experiment [9] (10 µM unless noted), 102% (inactive); in [10] (10 µM unless noted), 101% (inactive).

For `O=CC(O)C(O)C(O)CO` (configuration not stated), the growth in experiment [1] (10 µM unless noted) is 109% (inactive) and 89.6% (inactive); in experiment [2], 81.9% (inactive) and 122% (inactive); in [3] (10 µM unless noted), 110% (inactive) and 106% (inactive); in [4] (10 µM unless noted) it was 57.6% (inactive) and 97.7% (inactive); in experiment [5] (10 µM unless noted), 101% (inactive) and 114% (inactive); in experiment [6] it was 116% (inactive) and 101% (inactive). The growth in [7] (10 µM unless noted) was 105% (inactive); in [8] (10 µM unless noted) it was 106% (inactive); in [9] (10 µM unless noted) it was 98.4% (inactive) and 106% (inactive); in experiment [10] (10 µM unless noted), -41.1% (active) and 106% (inactive).

`CCCCCn1sc(=O)n(Cc2ccc(CNC(=O)C(C)c3ccc(CC(C)C)cc3)cc2)c1=O` (configuration not stated): the growth in [1] (10 µM unless noted) was 104% (inactive) and 1.27% (active); in [2] it was 99.7% (inactive) and -24.6% (active); in experiment [3] (10 µM unless noted) it was 92.5% (inactive) and -15% (active); in [4] (10 µM unless noted), 103% (inactive) and -53.7% (active); in experiment [5] (10 µM unless noted), 90% (inactive) and -47.6% (active); in experiment [6], 97.1% (inactive) and 70.2% (inactive). The growth in experiment [7] (10 µM unless noted) is 106% (inactive) and -83.2% (active); in [8] (10 µM unless noted), 102% (inactive) and -75.4% (active); in [9] (10 µM unless noted) it was 98.4% (inactive) and -7.35% (active); in [10] (10 µM unless noted), 99.8% (inactive) and -17.6% (active).

On to `Cc1cc(C)c(N)c(Br)c1`, for which the growth was 98.8% (inactive) and 100% (inactive) in experiment [1] (10 µM unless noted); 100% (inactive) and 96.7% (inactive) in [2]; 123% (inactive) and 106% (inactive) in experiment [3] (10 µM unless noted); 101% (inactive) and 78.3% (inactive) in [4] (10 µM unless noted); 107% (inactive) and 88.6% (inactive) in experiment [5] (10 µM unless noted); 102% (inactive) and 96% (inactive) in experiment [6]. For the same molecule, the growth was 97.1% (inactive) and 97.7% (inactive) in [7] (10 µM unless noted); 117% (inactive) and 96.8% (inactive) in experiment [8] (10 µM unless noted); 121% (inactive) and 93.6% (inactive) in experiment [9] (10 µM unless noted); 113% (inactive) and 69.2% (inactive) in experiment [10] (10 µM unless noted).

In the case of `CCCCCCCCCCCCCCCc1ccc(Cl)c(O)c1Cl` (tested in a mixture with another compound), the growth in experiment [1] (0.25 µM) is 4.53% (active); in experiment [1] (10 µM), 79.6% (inactive); in experiment [2] it was 29.8% [0.25 µM] (inactive); in [3] (0.25 µM), 36% (inactive); in experiment [3] (10 µM), 92.2% (inactive); in [4] (0.25 µM), 78.5% (inactive). Further, the growth in [4] (10 µM) was 106% (inactive); in experiment [5] (0.25 µM) it was 65% (inactive); in experiment [5] (10 µM) it was 115% (inactive); in [7] (0.25 µM), 28.7% (inactive); in experiment [7] (10 µM), 97.4% (inactive); in experiment [8] (0.25 µM), 65.3% (inactive). The growth in experiment [8] (10 µM) was 112% (inactive); in experiment [9] (0.25 µM) it was 63.9% (inactive); in experiment [9] (10 µM) it was 105% (inactive); in [10] (0.25 µM), 94.8% (inactive); in experiment [10] (10 µM) it was 96.5% (inactive).

As to `c1ccc2c(CC3=NCCN3)cccc2c1`, the growth is 101% (inactive) in experiment [1] (10 µM unless noted); 104% (inactive) and 97.2% (inactive) in experiment [2]; 98% (inactive) and 101% (inactive) in experiment [3] (10 µM unless noted); 97.7% (inactive) and 108% (inactive) in [4] (10 µM unless noted); 108% (inactive) and 110% (inactive) in experiment [5] (10 µM unless noted); 105% (inactive) and 107% (inactive) in [6]. The growth in [7] (10 µM unless noted) was 108% (inactive) and 116% (inactive); in experiment [8] (10 µM unless noted) it was 117% (inactive) and 116% (inactive); in experiment [9] (10 µM unless noted) it was 107% (inactive) and 99.6% (inactive); in experiment [10] (10 µM unless noted) it was 101% (inactive) and 105% (inactive).

Take `O=S1(=O)CC(Br)C(Br)C1` (configuration not stated): the growth in experiment [1] (10 µM unless noted) was 53.6% (inactive); in experiment [2], 85.5% (inactive) and 82.5% (inactive); in experiment [3] (10 µM unless noted), 62.7% (inactive) and 88.9% (inactive); in experiment [4] (10 µM unless noted) it was 96.4% (inactive) and 108% (inactive); in experiment [5] (10 µM unless noted), 63.1% (inactive) and 96% (inactive); in [6], 105% (inactive) and 110% (inactive). The growth in experiment [7] (10 µM unless noted) is 90.1% (inactive) and 59% (inactive); in [8] (10 µM unless noted), 50.3% (inactive) and 75.7% (inactive); in experiment [9] (10 µM unless noted) it was 91.4% (inactive) and 89.7% (inactive); in [10] (10 µM unless noted), 68.5% (inactive) and 110% (inactive).

On to `N=C1N=C(N)CS1`, for which the growth is 99.2% (inactive) in experiment [1] (10 µM unless noted); 107% (inactive) in experiment [2]; 99.9% (inactive) in [3] (10 µM unless noted); 109% (inactive) in experiment [4] (10 µM unless noted); 99.8% (inactive) in experiment [5] (10 µM unless noted); 109% (inactive) in [6]. Also, the growth in experiment [7] (10 µM unless noted) was 105% (inactive); in experiment [8] (10 µM unless noted) it was 106% (inactive); in experiment [9] (10 µM unless noted) it was 109% (inactive); in experiment [10] (10 µM unless noted), 113% (inactive).
